Results reported in PubChem BioAssay (Tox21).
Unmarked numbers belong to inactive results. Entries that show only a call come without a potency. The source made the active and inactive calls. Unless noted, the call rests on the fitted dose curve.

target: Estrogen receptor (Homo sapiens) (UniProt P03372); assay: qHTS assay to identify small molecule agonists of the estrogen receptor alpha (ER-alpha) signaling pathway (AID 743075); conditions: HEK293 ER-alpha-UAS-bla, beta-lactamase FRET ratio, 18 h; series mostly up to 70.1 µM;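 further: HEK293 GripTite cells with ER-alpha and UAS-driven beta-lactamase reporter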
Potency means the concentration at half of the fitted maximal effect.

Chain of Estrogen receptor (Homo sapiens) (P03372 whole entry, looked up): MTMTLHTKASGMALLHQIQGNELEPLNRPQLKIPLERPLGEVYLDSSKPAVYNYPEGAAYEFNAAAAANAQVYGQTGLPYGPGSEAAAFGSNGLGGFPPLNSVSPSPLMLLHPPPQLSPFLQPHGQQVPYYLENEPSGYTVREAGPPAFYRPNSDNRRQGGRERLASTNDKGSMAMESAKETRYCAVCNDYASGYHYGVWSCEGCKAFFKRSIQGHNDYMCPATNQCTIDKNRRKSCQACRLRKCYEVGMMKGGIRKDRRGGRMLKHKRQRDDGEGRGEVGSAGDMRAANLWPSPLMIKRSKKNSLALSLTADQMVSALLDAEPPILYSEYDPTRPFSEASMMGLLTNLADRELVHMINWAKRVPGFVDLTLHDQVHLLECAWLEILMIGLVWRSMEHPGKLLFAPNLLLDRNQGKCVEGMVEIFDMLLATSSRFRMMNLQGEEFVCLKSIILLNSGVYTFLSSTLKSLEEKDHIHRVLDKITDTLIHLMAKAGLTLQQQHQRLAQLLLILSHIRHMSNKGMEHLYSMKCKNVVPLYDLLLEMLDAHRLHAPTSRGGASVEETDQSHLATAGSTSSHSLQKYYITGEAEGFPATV

Structure (SMILES)	Potency	activation
CC(C)=CC=O	inactive	
CC(=O)Nc1ccc(N)cc1	inactive	
O=C(N/N=C/c1ccc([N+](=O)[O-])o1)c1ccc(O)cc1	inactive	
O=S1OCCO1	inactive	
CCOC(=O)CC(=O)C(=O)OCC	inactive	
CC(COc1ccc(C(C)(C)C)cc1)OS(=O)OCCCl (configuration not stated)	inactive	
CCCOC(=O)c1ccc(C(=O)OCCC)nc1	inactive	
CCCCCCCCCCCCCCCCBr	inactive	
OCC1CC=CCC1 (configuration not stated)	inactive	
COc1cc2ncnc(Nc3ccc(F)c(Cl)c3)c2cc1OCCCN1CCOCC1	inactive	
CO[C@H]1C=CO[C@@]2(C)Oc3c(C)c(O)c4c(O)c(c5c(c4c3C2=O)=NC2(CCN(CC(C)C)CC2)N=5)NC(=O)/C(C)=C\C=C/[C@H](C)[C@H](O)[C@@H](C)[C@@H](O)[C@@H](C)[C@H](OC(C)=O)[C@@H]1C	inactive	
CCCCCC=CCC=CCCCCCCCC(=O)OCC	inactive	
CC(=O)[C@H]1CC[C@H]2[C@@H]3C=CC4=CC(=O)CC[C@@]4(C)[C@@H]3CC[C@]12C	inactive	
CCCCCCCCCCCCCCC[C@H](O)[C@@H](N)CO	inactive	
O=C(O)c1cccnc1C(=O)O	inactive	
Oc1ccc(Nc2ccccc2)cc1	55 µM [activator] (active)	
COC(=O)[C@@H]1CC2=CC(=O)CC[C@]2(C)[C@@]23O[C@@H]2C[C@@]2(C)[C@@H](CC[C@@]24CCC(=O)O4)[C@H]13	inactive	
COCC(O)CO (configuration not stated)	inactive	
CCC(=O)OC/C=C/c1ccccc1	inactive	
O=C(CCC1CCN(Cc2ccccc2)CC1)c1ccc2c(c1)NCCCC2	inactive	
O=Cc1c(Cl)cccc1Cl	inactive	
COC(OC)(C(=O)c1ccccc1)c1ccccc1	0.0123 µM [inconclusive] (active)	
CC(C)CCCC(=O)O	inactive	
CCCOCCOCCO	inactive	
CC1CN(c2cc3c(cc2F)c(=O)c(C(=O)O)cn3-c2ccc(F)cc2F)CCN1 (configuration not stated)	inactive	
CC(C)(CCl)c1ccccc1	inactive	
Nc1ccc(Cl)cc1[N+](=O)[O-]	inactive	
CC(Cl)C(Cl)Cl (configuration not stated)	inactive	
Cc1nc2ccccc2s1	inactive	
C=CCCCCCCCCCCCCCCCC		-3.79% [at 6.71 µM]

target: Estrogen receptor (Homo sapiens) (UniProt P03372); assay: qHTS assay to identify small molecule agonists of the estrogen receptor alpha (ER-alpha) signaling pathway using the BG1 cell line (AID 743079; active means well fitted activation curve with a large enough effect in the repeat runs; inconclusive means weak or mixed curves, or effect the other way; inactive means no such curve, though single readings can be large or run the other way; further: nearly all actives have a fitted effect of over 20% in size); conditions: BG1Luc4E2 cells, ERE-luciferase agonist, 22 h; activation: at 70.3 µM (top of the series)

Structure (SMILES)	Potency	activation
CC(C)=CC=O	inactive	
CC(=O)Nc1ccc(N)cc1	inactive	
O=S1OCCO1	inactive	
CCOC(=O)CC(=O)C(=O)OCC	inactive	
CC(COc1ccc(C(C)(C)C)cc1)OS(=O)OCCCl (configuration not stated)	inactive	
CCCOC(=O)c1ccc(C(=O)OCCC)nc1	inactive	
CCCCCCCCCCCCCCCCBr	inactive	
OCC1CC=CCC1 (configuration not stated)	inactive	
CO[C@H]1C=CO[C@@]2(C)Oc3c(C)c(O)c4c(O)c(c5c(c4c3C2=O)=NC2(CCN(CC(C)C)CC2)N=5)NC(=O)/C(C)=C\C=C/[C@H](C)[C@H](O)[C@@H](C)[C@@H](O)[C@@H](C)[C@H](OC(C)=O)[C@@H]1C	inactive	
CCCCCC=CCC=CCCCCCCCC(=O)OCC	inactive	
COc1cc2c(N3CCN(C(=O)Nc4ccc(OC(C)C)cc4)CC3)ncnc2cc1OCCCN1CCCCC1	inactive	
CC(=O)[C@H]1CC[C@H]2[C@@H]3C=CC4=CC(=O)CC[C@@]4(C)[C@@H]3CC[C@]12C	inactive	
CCCCCCCCCCCCCCC[C@H](O)[C@@H](N)CO	inactive	
O=C(O)c1cccnc1C(=O)O	inactive	
Oc1ccc(Nc2ccccc2)cc1	30.6 µM (active)	
COC(=O)[C@@H]1CC2=CC(=O)CC[C@]2(C)[C@@]23O[C@@H]2C[C@@]2(C)[C@@H](CC[C@@]24CCC(=O)O4)[C@H]13	inactive	
COCC(O)CO (configuration not stated)	inactive	
CCC(=O)OC/C=C/c1ccccc1	68.6 µM (active)	
O=Cc1c(Cl)cccc1Cl	inactive	
COC(OC)(C(=O)c1ccccc1)c1ccccc1	4.32 µM (active)	
CC(C)CCCC(=O)O	inactive	
CCCOCCOCCO	inactive	
CC1CN(c2cc3c(cc2F)c(=O)c(C(=O)O)cn3-c2ccc(F)cc2F)CCN1 (configuration not stated)	inactive	
CC(C)(CCl)c1ccccc1	inactive	
CC(Cl)C(Cl)Cl (configuration not stated)	inactive	
Cc1nc2ccccc2s1	inactive	
C=CCCCCCCCCCCCCCCCC		4.88% [at 8.47 µM]
